Test results taken from PubChem BioAssay (Tox21).
Inconclusive results are not listed. Calls of active or inactive are those of the source. Unless noted, calls follow the shape of the full dose curve.

Legend:
[1] = Nuclear factor erythroid 2-related factor 2/antioxidant responsive element (Nrf2/ARE) small molecule agonists: qHTS cell viability counter screen in human keratinocytes (AID 1919968; active = well fitted curve in the direction sought with a large enough effect in the repeat runs; an effect the other way counts as inactive or inconclusive; also: nearly all actives have a fitted effect of over 55% in size)
How it was run: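 In human HaCaT keratinocytes stably expressing an ARE-driven luciferase, compound exposure lasted 23 h at 37 C under 5% CO2. Viable cells are quantified with a protease-based fluorogenic reagent (CellTiter-Fluor) read 1 h after addition.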

[2] = Nuclear factor erythroid 2-related factor 2/antioxidant responsive element (Nrf2/ARE) small molecule agonists: luciferase reporter gene qHTS assay in human keratinocytes (AID 1919969); also: nearly all actives have a fitted effect of over 35% in size
[3] = biological target: Gonadotropin-releasing hormone receptor (Homo sapiens) (UniProt P30968); test: Human gonadotropin-releasing hormone receptor (GnRHR) small molecule agonists, calcium flux assay in GnRHR-HEK293 cells (AID 1920063); also: nearly all actives have a fitted effect of over 35% in size
Sequence of Gonadotropin-releasing hormone receptor (Homo sapiens) (P30968 whole entry, looked up): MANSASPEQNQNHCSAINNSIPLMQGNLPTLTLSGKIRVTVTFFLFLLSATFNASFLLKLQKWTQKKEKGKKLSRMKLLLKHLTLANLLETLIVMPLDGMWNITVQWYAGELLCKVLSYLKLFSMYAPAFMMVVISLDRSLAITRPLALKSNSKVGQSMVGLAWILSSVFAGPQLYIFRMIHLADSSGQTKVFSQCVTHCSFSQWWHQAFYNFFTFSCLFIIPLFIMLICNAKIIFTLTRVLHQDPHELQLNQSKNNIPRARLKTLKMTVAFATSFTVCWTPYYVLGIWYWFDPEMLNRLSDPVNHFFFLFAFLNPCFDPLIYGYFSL
How it was run: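 Intracellular calcium rise is the read-out: engineered human GnRHR HEK293 cells, dye-loaded, are exposed to DMSO-dissolved compounds and fluorescence at Ex/Em 480/540 is tracked for 3 min.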

[4] = biological target: KiSS-1 receptor (Homo sapiens) (UniProt Q969F8); test: Human kisspeptin (KISS1R) small molecule agonists, calcium flux assay in KISS1R-HEK293 cells (AID 1920064; active = well fitted curve in the direction sought with a large enough effect in the repeat runs; an effect the other way counts as inactive or inconclusive)
Sequence of KiSS-1 receptor (Homo sapiens) (Q969F8 whole entry, looked up): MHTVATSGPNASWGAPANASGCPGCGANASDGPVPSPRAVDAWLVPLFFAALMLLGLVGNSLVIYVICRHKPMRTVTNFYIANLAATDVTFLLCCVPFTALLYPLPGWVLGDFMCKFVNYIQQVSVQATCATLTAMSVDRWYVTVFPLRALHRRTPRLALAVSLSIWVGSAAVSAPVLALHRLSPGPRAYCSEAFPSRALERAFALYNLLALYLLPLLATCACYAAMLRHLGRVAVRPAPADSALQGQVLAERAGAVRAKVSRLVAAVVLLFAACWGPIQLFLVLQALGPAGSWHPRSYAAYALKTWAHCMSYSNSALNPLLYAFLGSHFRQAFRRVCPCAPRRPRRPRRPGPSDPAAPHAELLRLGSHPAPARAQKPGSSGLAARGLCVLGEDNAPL
How it was run: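 Concentration-response testing used 15 concentrations in triplicate on human KISS1R-expressing HEK293 cells. Calcium-dependent fluorescence (Ex/Em 480/540) was followed kinetically for 3 min after compound transfer.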

[5] = G protein-coupled receptor (GPCR) small molecule agonists, calcium flux assay: HEK293 wild type cell line counter screen (AID 1920065)
How it was run: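 Fluorescence intensity signals activation. After overnight (18 h) culture and a 1 h calcium dye load at 37 C, compounds are added by pin tool and the plate read at 480/540 nm for 3 min in 1 s steps.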

[6] = p53 small molecule agonists, cell-based qHTS assay with human liver microsomes (AID 1963577);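 also: p53 response element beta-lactamase reporter cells with liver microsomes plus NADPH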
How it was run: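 Reporter activation was measured by LiveBLAzer fluorescence intensity in p53RE-bla cells, which had been exposed to compounds for 16 h at 37 C alongside 0.5 mg/mL human liver microsomes and 0.5 mg/mL NADPH (final concentrations).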

[7] = p53 small molecule agonists, cell-based qHTS assay with rat liver microsomes (AID 1963578)
How it was run: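 Compound in DMSO added to p53RE-bla cells 5 h post-plating; rat microsomes/NADPH 0.5 mg/mL final; 16 h, 37 C; LiveBLAzer 2 h RT.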

[8] = p53 small molecule agonists, cell-based qHTS assay with human liver microsomes: qHTS cell viability counter screen (AID 1963579); also: nearly all actives have a fitted effect of over 45% in size
How it was run: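 HLM-supplemented (0.5 mg/mL final) and NADPH-supplemented (0.5 mg/mL final) p53RE-bla cultures, 4,000 cells per well, were dosed with compounds in DMSO for 16 h at 37 C; luminescent ATP detection (CellTiter-Glo, 30 min, room temperature) quantified surviving cells.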

[9] = p53 small molecule agonists, cell-based qHTS assay with rat liver microsomes: qHTS cell viability counter screen (AID 1963580); also: nearly all actives have a fitted effect of over 45% in size
How it was run: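 Rat liver microsome (0.5 mg/mL final) and NADPH (0.5 mg/mL final) co-incubation with compounds for 16 h at 37 C on HCT-116 p53RE-bla cells; cytotoxicity taken from intracellular ATP luminescence.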

[10] = p53 small molecule agonists, cell-based qHTS assay: qHTS cell viability counter screen (AID 1963581); also: nearly all actives have a fitted effect of over 45% in size
How it was run: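 Luminescence from CellTiter-Glo, reflecting ATP content, serves as the cytotoxicity measure; it is taken after the 2 h reporter substrate step in HCT-116 p53RE-bla cells dosed for 16 h at 37 C.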

[11] = p53 small molecule agonists, cell-based qHTS assay (AID 1963582; active = well fitted activation curve with a large enough effect in the signal ratio in the repeat runs, not every such curve was filed as active; the % refers to the signal ratio)
How it was run: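 After plating, p53RE-bla cells sat 5 h in the incubator; compounds or DMSO vehicle were pinned in; a 16 h incubation at 37 C followed; FRET substrate was added and, 2 h later at RT, fluorescence was measured.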

[12] = biological target: 5-hydroxytryptamine receptor 2A (Homo sapiens) (UniProt P28223); test: 5-hydroxytryptamine receptor 2A (HTR2A) small molecule antagonists, cell-based qHTS assay (AID 1963586); also: nearly all actives have a fitted effect of over 45% in size
Sequence of 5-hydroxytryptamine receptor 2A (Homo sapiens) (P28223 whole entry, looked up): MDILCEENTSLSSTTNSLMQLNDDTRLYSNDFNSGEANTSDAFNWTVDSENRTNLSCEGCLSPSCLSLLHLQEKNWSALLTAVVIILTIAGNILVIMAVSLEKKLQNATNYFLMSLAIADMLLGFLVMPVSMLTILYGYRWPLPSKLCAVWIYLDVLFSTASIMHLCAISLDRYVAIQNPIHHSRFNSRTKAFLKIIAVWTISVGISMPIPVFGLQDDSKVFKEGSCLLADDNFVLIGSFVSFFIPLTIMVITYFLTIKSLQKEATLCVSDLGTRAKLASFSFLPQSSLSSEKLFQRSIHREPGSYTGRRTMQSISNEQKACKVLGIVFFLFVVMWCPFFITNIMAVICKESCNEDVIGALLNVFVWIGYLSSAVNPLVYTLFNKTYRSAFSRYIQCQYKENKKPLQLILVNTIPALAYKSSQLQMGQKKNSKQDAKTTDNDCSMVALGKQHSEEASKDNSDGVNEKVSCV
How it was run: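 CHO cells stably expressing human HTR2A were plated for 18 h at 37 C, then loaded with calcium dye for 1 h. Compounds were preincubated 5 min at room temperature before DOI (4 nM solution) was added. Kinetic fluorescence was read for 3 min.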

[13] = biological target: 5-hydroxytryptamine receptor 2A (Homo sapiens) (UniProt P28223); test: 5-hydroxytryptamine receptor 2A (HTR2A) small molecule agonists, cell-based qHTS assay (AID 1963587); also: nearly all actives have a fitted effect of over 30% in size
How it was run: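 Kinetic calcium-flux fluorescence (2 min, 1 sec intervals) after compound addition in agonist mode. HTR2A-CHO cells were cultured 18 h, then dye-loaded 1 h at 37 C.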

[14] = biological target: Muscarinic acetylcholine receptor M1 (Homo sapiens) (UniProt P11229); test: Cholinergic receptor muscarinic 1 (CHRM1) small molecule antagonists, cell-based qHTS assay (AID 1963588); also: nearly all actives have a fitted effect of over 40% in size
Sequence of Muscarinic acetylcholine receptor M1 (Homo sapiens) (P11229 whole entry, looked up): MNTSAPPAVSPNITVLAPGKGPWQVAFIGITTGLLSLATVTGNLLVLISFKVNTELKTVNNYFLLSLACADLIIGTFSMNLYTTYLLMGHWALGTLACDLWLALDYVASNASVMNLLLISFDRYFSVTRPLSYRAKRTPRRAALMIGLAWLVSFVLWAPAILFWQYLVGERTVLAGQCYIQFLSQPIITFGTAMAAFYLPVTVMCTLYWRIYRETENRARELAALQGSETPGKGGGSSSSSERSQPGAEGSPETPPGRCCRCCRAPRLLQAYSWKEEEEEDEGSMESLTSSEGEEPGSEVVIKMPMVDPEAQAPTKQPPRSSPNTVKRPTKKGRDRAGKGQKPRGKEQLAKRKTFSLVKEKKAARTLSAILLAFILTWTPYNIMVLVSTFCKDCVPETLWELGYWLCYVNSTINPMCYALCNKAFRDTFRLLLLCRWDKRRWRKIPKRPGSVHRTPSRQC
How it was run: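 Compounds were tested at 15 concentrations in three independent runs. Dye-loaded CHRM1-CHO cells were exposed 5 min at room temperature before stimulation by acetylcholine added at 50nM. Intracellular calcium was read kinetically on FDSS for 3 min.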

[15] = biological target: Muscarinic acetylcholine receptor M1 (Homo sapiens) (UniProt P11229); test: Cholinergic receptor muscarinic 1 (CHRM1) small molecule agonists, cell-based qHTS assay (AID 1963589); also: nearly all actives have a fitted effect of over 35% in size
How it was run: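 Fluorescent calcium dye reports M1 activation in stably transfected CHO cells. Compounds, 15 concentrations, added after 1 h dye loading at 37 C; kinetic reading at 1 sec intervals.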

[16] = cAMP Responsive Elements (CRE) small molecule agonists, cell-based qHTS assay (AID 1963590)
How it was run: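 Compound exposure lasted 3 h at 37 C/5% CO2 in CRE-bla HEK 293T cells grown in assay medium with 10% dialyzed FBS and 25 mM HEPES. Reporter signal came from LiveBLAzer B/G FRET substrate, 2 h, room temperature.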

[17] = cAMP Responsive Elements (CRE) small molecule antagonists, cell-based qHTS assay (AID 1963591; active = well fitted inhibition curve with a large enough effect in the signal ratio in the repeat runs, not every such curve was filed as active; the % refers to the signal ratio)
How it was run: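 Stimulation used NKH477 at a final 0.25 uM for 3 h in compound-treated CRE-bla HEK293T cells, seeded 18 h beforehand. Reporter activity was measured with LiveBLAzer B/G FRET substrate after 2 h at room temperature.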

[18] = biological target: Beta-2 adrenergic receptor (Homo sapiens) (UniProt P07550); test: Adrenergic beta2 receptor (ADRB2) small molecule antagonists, cell-based qHTS assay (AID 1963592); also: series mostly up to about 92 µM; nearly all actives have a fitted effect of over 50% in size
Sequence of Beta-2 adrenergic receptor (Homo sapiens) (P07550 whole entry, looked up): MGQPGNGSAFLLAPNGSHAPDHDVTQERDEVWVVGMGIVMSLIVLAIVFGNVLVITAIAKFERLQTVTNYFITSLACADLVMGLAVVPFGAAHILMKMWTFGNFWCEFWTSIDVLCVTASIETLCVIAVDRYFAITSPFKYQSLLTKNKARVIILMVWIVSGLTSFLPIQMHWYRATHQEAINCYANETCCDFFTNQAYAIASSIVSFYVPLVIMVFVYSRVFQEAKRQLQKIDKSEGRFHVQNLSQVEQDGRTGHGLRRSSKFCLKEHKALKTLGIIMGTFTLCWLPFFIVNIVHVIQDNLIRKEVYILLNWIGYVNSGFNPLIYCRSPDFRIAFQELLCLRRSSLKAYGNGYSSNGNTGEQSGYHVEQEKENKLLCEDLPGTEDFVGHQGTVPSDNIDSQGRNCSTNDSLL
How it was run: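 Assay format: CHO-ADRB2 cells, 18-20hr seeding at 37C/5% CO2, then compound plus 1nM isoproterenol agonist mix for 0.5hr RT. Homogeneous time-resolved fluorescence cAMP detection after 1hr, expressed as 665/615 nm ratio.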

[19] = biological target: D(2) dopamine receptor (Homo sapiens) (UniProt P14416); test: Dopamine D2 receptor (DRD2) small molecule agonists, cell-based qHTS assay (AID 1963594); also: nearly all actives have a fitted effect of over 35% in size
Sequence of D(2) dopamine receptor (Homo sapiens) (P14416 whole entry, looked up): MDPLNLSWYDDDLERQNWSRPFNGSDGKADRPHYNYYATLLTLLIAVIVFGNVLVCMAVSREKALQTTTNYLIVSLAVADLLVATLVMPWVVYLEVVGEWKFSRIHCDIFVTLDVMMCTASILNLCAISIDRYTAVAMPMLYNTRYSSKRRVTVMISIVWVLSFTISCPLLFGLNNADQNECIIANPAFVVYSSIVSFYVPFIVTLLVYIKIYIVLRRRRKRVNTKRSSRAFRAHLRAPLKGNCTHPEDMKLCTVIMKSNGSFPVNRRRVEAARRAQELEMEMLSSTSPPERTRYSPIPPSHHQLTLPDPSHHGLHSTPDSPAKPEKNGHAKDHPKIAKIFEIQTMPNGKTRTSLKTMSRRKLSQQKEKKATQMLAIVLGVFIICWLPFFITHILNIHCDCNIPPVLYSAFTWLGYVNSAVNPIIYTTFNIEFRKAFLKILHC
How it was run: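 cAMP accumulation in DRD2-HEK293 cells measured by HTRF after 1 h detection; compounds added 10 min before NKH477 (200nM […]) forskolin-analogue stimulation, 30 min at room temperature, with Ro20-1724 present at 0.1 mM final.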

[20] = biological target: D(2) dopamine receptor (Homo sapiens) (UniProt P14416); test: Dopamine D2 receptor (DRD2) small molecule antagonists, cell-based qHTS assay (AID 1963595; active = well fitted inhibition curve with a large enough effect in the signal ratio in the repeat runs, with a control signal flat; the % refers to the signal ratio)
How it was run: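 Antagonism was scored as restored cAMP in HEK293-DRD2 cells. These cells were stimulated with 200 nM NKH477 and 12 nM quinpirole for 30 min at room temperature, in the presence of 0.1 mM Ro20-1724.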

Measured: Potency

Cc1c(N=C=O)cccc1N=C=O
inactive: all assays above

Cc1cnc(C)c(C)n1
inactive: all assays above

CSSc1ccoc1C
inactive: all assays above

CC1CCC(C(C)CS)CC1S (stereo not given)
inactive: all assays above

CCCCCCC(O)CO (stereo not given)
inactive: all assays above

CC(C)CCCC(=O)O
inactive: all assays above

Cc1cc(-n2nc3ccc(Cl)cc3n2)c(O)c(C(C)(C)C)c1
inactive: all assays above

C1=CCC(c2ccccc2)CC1 (stereo not given)
inactive: all assays above

N#CCc1ccccc1[N+](=O)[O-]
inactive: all assays above

CCCCCC(C)N (stereo not given)
inactive: all assays above

CC(C)=CCCC(C)C=O (stereo not given)
inactive: all assays above

OCC(CBr)(CBr)CBr
inactive: all assays above

CCOCCOCCOC(C)=O
inactive: all assays above
